From article PMC7862700, “An all-to-all approach to the identification of sequence-specific readers for epigenetic DNA modifications on cytosine” come the findings set out here.

Assay in all cases: DAPPL (digital affinity profiling via proximity ligation, sequencing); 10 mM Tris-HCl pH 7.5, 50 mM NaCl, 1 mM DTT, 4% glycerol, room temperature, 30 min; GST-TFs on glutathione beads, 16-mer random dsDNA library, 0.1% formaldehyde crosslink after washing; high values mean tight binding
Holding throughout (details): protein: recombinant; tags: N-terminal GST; dsDNA, one strand shown

One assay addresses T1, FLI1 (Homo sapiens, UniProt Q01543 1-452).
T1 sequence: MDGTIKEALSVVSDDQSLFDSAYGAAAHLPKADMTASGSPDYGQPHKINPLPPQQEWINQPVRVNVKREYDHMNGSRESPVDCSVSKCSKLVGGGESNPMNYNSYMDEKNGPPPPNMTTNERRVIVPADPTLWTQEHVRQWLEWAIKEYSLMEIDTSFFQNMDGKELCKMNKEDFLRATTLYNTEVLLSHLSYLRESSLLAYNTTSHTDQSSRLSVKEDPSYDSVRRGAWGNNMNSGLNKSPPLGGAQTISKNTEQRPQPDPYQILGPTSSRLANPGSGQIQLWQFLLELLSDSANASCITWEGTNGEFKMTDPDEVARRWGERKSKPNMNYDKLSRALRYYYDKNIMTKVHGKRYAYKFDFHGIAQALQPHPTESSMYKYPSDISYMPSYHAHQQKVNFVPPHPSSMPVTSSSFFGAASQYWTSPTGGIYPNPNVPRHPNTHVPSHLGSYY
In a few lines: (§1)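 Human transcription factors carrying a GST fusion were produced in yeast, bound to glutathione beads, tagged with DNA barcodes and pooled together with a tag-only sample. Each pool was held with 200 nmole of a random double-stranded 16-mer DNA library in Tris/NaCl/DTT/glycerol buffer for 30 min at room temperature, then washed, crosslinked in 0.1% formaldehyde, proximity-ligated with BsaI/T4 ligase (1 h, 37 °C), PCR-amplified and sequenced on an Illumina NextSeq500. Binding signal is the read frequency of each hexamer for a given factor divided by its frequency in the tag-only sample.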

The target of the next assay is T2, ELK1 (Homo sapiens, UniProt P19419 1-428).
T2 sequence: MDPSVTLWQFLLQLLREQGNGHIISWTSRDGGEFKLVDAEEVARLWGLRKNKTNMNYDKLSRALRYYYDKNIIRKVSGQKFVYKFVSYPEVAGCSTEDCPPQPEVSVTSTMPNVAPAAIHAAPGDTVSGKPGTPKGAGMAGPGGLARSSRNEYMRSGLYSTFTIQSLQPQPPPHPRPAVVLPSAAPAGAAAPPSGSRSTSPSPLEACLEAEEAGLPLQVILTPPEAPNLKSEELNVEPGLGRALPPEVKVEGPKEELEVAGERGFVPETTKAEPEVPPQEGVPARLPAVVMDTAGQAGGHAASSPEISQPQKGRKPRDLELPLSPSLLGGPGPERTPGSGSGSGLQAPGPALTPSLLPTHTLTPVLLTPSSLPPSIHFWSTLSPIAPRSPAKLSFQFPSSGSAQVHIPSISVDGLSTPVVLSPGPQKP
In a few lines: as §1

The next assay has as its target T3, GABPA (Homo sapiens, UniProt Q06546 1-454).
T3 sequence: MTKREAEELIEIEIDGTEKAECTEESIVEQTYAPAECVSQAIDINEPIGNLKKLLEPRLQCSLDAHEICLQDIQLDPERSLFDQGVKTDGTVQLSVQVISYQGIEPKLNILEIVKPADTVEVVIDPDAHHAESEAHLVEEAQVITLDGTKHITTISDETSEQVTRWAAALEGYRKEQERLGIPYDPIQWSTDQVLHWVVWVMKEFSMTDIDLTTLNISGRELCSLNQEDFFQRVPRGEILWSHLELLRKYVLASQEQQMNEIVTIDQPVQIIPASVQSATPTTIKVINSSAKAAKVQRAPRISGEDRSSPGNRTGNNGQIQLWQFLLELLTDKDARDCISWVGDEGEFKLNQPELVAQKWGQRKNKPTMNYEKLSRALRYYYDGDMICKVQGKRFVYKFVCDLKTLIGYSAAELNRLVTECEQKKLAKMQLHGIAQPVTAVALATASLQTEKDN
The method in brief: as §1

For another assay, the target named is T4, ERG (Homo sapiens, UniProt P11308 1-479).
T4 sequence: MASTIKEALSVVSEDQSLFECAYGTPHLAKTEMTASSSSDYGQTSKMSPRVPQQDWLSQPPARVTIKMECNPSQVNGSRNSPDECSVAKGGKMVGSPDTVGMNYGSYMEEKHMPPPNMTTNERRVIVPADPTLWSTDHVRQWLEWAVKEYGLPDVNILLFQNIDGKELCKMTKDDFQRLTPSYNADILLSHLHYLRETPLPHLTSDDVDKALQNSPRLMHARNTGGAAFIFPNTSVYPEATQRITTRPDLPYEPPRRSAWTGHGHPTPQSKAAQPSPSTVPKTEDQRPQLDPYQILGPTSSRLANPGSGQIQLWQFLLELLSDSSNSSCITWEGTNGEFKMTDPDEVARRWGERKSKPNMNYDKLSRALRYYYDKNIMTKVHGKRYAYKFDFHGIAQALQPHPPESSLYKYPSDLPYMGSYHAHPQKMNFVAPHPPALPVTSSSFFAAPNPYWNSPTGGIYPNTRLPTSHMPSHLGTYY
In a few lines: as §1

A further assay deals with ELF1 (Homo sapiens, UniProt P32519 1-619). The method in brief:
as §1

A further assay addresses T5, EHF (Homo sapiens, UniProt Q9NZC4 1-300).
T5 sequence: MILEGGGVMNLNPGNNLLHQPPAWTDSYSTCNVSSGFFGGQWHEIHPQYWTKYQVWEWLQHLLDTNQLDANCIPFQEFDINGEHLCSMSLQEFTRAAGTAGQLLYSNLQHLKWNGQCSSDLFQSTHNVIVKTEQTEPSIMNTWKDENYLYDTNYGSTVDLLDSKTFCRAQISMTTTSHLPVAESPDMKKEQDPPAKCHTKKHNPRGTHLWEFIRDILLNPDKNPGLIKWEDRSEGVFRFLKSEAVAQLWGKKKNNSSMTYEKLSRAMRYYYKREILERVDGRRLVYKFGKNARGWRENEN
In a few lines: as §1

For the next assay, the target named is SPI1 (Homo sapiens, UniProt P17947 1-270). In a few lines: as §1
In a further assay the target is SPIB (Homo sapiens, UniProt Q01892 1-262). The method in brief:
as §1

A further assay has as its target T6, ELK3 (Homo sapiens, UniProt P41970 1-407).
T6 sequence: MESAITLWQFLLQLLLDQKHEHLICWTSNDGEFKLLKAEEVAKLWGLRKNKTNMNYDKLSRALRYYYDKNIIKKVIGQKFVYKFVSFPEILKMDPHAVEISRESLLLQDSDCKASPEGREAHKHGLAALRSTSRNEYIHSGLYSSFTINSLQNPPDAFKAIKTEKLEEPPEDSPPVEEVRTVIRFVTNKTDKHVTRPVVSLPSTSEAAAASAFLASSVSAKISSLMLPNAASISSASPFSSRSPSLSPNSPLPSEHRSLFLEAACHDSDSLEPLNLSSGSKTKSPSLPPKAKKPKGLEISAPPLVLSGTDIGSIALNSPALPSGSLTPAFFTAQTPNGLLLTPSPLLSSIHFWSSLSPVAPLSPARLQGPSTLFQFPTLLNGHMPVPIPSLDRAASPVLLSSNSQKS
The method in brief: as §1

Sequence of SPIB (Q01892 whole entry): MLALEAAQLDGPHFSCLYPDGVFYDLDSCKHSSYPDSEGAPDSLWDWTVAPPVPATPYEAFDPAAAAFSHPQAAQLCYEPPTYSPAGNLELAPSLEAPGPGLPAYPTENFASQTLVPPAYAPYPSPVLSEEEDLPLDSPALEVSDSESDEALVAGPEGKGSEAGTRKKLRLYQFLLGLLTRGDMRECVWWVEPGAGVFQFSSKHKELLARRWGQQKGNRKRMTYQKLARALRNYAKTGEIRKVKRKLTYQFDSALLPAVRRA
Sequence of ELF1 (P32519 whole entry): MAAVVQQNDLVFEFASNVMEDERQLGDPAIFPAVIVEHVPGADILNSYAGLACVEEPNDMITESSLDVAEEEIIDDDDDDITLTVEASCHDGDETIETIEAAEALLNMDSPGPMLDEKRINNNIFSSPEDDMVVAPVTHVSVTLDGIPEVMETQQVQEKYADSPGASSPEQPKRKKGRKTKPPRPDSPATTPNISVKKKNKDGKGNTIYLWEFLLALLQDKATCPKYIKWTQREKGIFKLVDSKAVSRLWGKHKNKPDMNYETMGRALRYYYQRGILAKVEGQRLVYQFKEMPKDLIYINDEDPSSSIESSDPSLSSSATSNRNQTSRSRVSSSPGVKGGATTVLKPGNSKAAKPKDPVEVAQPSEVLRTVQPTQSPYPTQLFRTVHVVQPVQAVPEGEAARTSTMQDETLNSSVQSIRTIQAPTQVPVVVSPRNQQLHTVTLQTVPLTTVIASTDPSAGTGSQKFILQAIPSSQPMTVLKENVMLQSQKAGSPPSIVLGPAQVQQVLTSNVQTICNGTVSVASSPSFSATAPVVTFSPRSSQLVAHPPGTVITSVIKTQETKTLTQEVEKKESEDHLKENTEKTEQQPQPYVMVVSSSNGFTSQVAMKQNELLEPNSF

Take AAACCC: the binding signal with FLI1 is 1.26 fold enrichment (6-mer frequency, TF over GST control); with ELK1 it was 1.32 fold enrichment (6-mer frequency, TF over GST control); with GABPA, 1.22 fold enrichment (6-mer frequency, TF over GST control); with ERG it was 1.25 fold enrichment (6-mer frequency, TF over GST control); in the assay with ELF1, 1.32 fold enrichment (6-mer frequency, TF over GST control); with EHF it was 1.27 fold enrichment (6-mer frequency, TF over GST control). Further, the binding signal with SPI1 is 1.22 fold enrichment (6-mer frequency, TF over GST control); with SPIB, 1.34 fold enrichment (6-mer frequency, TF over GST control); in the assay with ELK3, 1.36 fold enrichment (6-mer frequency, TF over GST control).
As for CTGTCT, the binding signal is 1.35 fold enrichment (6-mer frequency, TF over GST control) with FLI1; 1.3 fold enrichment (6-mer frequency, TF over GST control) with ELK1; 1.31 fold enrichment (6-mer frequency, TF over GST control) with GABPA; 1.46 fold enrichment (6-mer frequency, TF over GST control) in the assay with ERG; 1.35 fold enrichment (6-mer frequency, TF over GST control) with ELF1; 1.35 fold enrichment (6-mer frequency, TF over GST control) in the assay with EHF. Moreover, the binding signal with SPI1 was 1.33 fold enrichment (6-mer frequency, TF over GST control); with SPIB it was 1.3 fold enrichment (6-mer frequency, TF over GST control); with ELK3 it was 1.62 fold enrichment (6-mer frequency, TF over GST control).
Turning to AAGATT, the binding signal with FLI1 was 1.1 fold enrichment (6-mer frequency, TF over GST control); with ELK1, 1.17 fold enrichment (6-mer frequency, TF over GST control); with GABPA it was 1.18 fold enrichment (6-mer frequency, TF over GST control); with ERG it was 1.17 fold enrichment (6-mer frequency, TF over GST control); with ELF1, 1.19 fold enrichment (6-mer frequency, TF over GST control); in the assay with EHF, 1.16 fold enrichment (6-mer frequency, TF over GST control). The binding signal is 1.12 fold enrichment (6-mer frequency, TF over GST control) in the assay with SPI1; 1.16 fold enrichment (6-mer frequency, TF over GST control) with SPIB; 1.04 fold enrichment (6-mer frequency, TF over GST control) with ELK3.
For ACCGAC, the binding signal in the assay with FLI1 is 1.41 fold enrichment (6-mer frequency, TF over GST control); with ELK1 it was 1.29 fold enrichment (6-mer frequency, TF over GST control); with GABPA, 1.29 fold enrichment (6-mer frequency, TF over GST control); with ERG, 1.29 fold enrichment (6-mer frequency, TF over GST control); with ELF1 it was 1.3 fold enrichment (6-mer frequency, TF over GST control); in the assay with EHF, 1.23 fold enrichment (6-mer frequency, TF over GST control). The binding signal with SPI1 is 1.4 fold enrichment (6-mer frequency, TF over GST control); in the assay with SPIB it was 1.34 fold enrichment (6-mer frequency, TF over GST control); in the assay with ELK3, 1.35 fold enrichment (6-mer frequency, TF over GST control).
With TAAAAT, the binding signal in the assay with FLI1 is 1.17 fold enrichment (6-mer frequency, TF over GST control); with ELK1 it was 1.2 fold enrichment (6-mer frequency, TF over GST control); with GABPA it was 1.25 fold enrichment (6-mer frequency, TF over GST control); in the assay with ERG, 1.19 fold enrichment (6-mer frequency, TF over GST control); with ELF1, 1.24 fold enrichment (6-mer frequency, TF over GST control); in the assay with EHF it was 1.1 fold enrichment (6-mer frequency, TF over GST control). Moreover, the binding signal in the assay with SPI1 is 1.25 fold enrichment (6-mer frequency, TF over GST control); in the assay with SPIB it was 1.2 fold enrichment (6-mer frequency, TF over GST control); with ELK3, 1.1 fold enrichment (6-mer frequency, TF over GST control).
CCGATT: the binding signal with FLI1 was 1.42 fold enrichment (6-mer frequency, TF over GST control); with ELK1, 1.35 fold enrichment (6-mer frequency, TF over GST control); in the assay with GABPA, 1.32 fold enrichment (6-mer frequency, TF over GST control); with ERG it was 1.34 fold enrichment (6-mer frequency, TF over GST control); with ELF1, 1.36 fold enrichment (6-mer frequency, TF over GST control); in the assay with EHF, 1.4 fold enrichment (6-mer frequency, TF over GST control). Moreover, the binding signal with SPI1 was 1.31 fold enrichment (6-mer frequency, TF over GST control); with SPIB, 1.4 fold enrichment (6-mer frequency, TF over GST control); with ELK3, 1.29 fold enrichment (6-mer frequency, TF over GST control).
Turning to TTTGTT, the binding signal in the assay with FLI1 is 1.26 fold enrichment (6-mer frequency, TF over GST control); with ELK1 it was 1.29 fold enrichment (6-mer frequency, TF over GST control); with GABPA it was 1.31 fold enrichment (6-mer frequency, TF over GST control); in the assay with ERG it was 1.28 fold enrichment (6-mer frequency, TF over GST control); in the assay with ELF1, 1.29 fold enrichment (6-mer frequency, TF over GST control); with EHF it was 1.35 fold enrichment (6-mer frequency, TF over GST control). The binding signal with SPI1 is 1.22 fold enrichment (6-mer frequency, TF over GST control); with SPIB, 1.17 fold enrichment (6-mer frequency, TF over GST control); with ELK3, 1.3 fold enrichment (6-mer frequency, TF over GST control).
